KLK7 zymogen act: activators of human kallikrein-7 zymogen | AID 652039 | purified proKLK7, EDANS-DABCYL substrate fluorescence; 100% is mature enzyme control, 0% vehicle | 0.9% of 370,000 active | activation, % at 7 µM | P49862;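 active means activation above the mean of all tested compounds plus 3 SD, computed per campaign excluding outliers beyond control limits, cut at about 13% in these data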
Target sequence (P49862 whole entry, looked up): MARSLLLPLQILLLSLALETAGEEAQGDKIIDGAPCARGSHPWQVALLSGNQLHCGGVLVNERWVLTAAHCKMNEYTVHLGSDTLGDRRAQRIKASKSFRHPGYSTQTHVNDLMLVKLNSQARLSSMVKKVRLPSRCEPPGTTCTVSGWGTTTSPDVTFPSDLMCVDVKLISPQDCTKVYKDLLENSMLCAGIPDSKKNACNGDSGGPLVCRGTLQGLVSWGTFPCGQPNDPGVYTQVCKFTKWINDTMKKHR
ADAM10 inh: inhibits human ADAM10 | O14672 | recombinant ADAM10, EDANS/DABCYL FRET peptide cleavage, 3 h | inhibition, % at 7 µM | 0.62% of 370,000 active | AID 720582;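 active means inhibition above a per-campaign cutoff equal to the mean of compounds falling between control-based bounds plus 3 SD, cut at about 20% in these data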;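 further: 0% = DMSO wells while the 100% control is not disclosed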
PLC-gamma1 inh: blocks human PLC-gamma1 enzyme activity | 0.84% of 370,000 active | purified PLC-gamma1, fluorogenic substrate, fluorescence | P19174 | AID 720700 | inhibition, % at 12.2 µM; in the data active means inhibition above about 9.5%
ADAM17 inh: inhibits human ADAM17; AID 720648; 0.83% of 370,000 active; P78536; recombinant ADAM17, EDANS/DABCYL FRET peptide cleavage; inhibition, % at 6.95 µM;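 active means inhibition above the mean of compounds lying between control limits plus 3 SD, set per campaign, cut at about 8.5% in these data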;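 further: 0% = DMSO-only wells as the low control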
PLCb3 inh: inhibitors of human phospholipase C beta3. Q01970. AID 720704. inhibition, % at 12.2 µM. 0.18% of 370,000 active. Purified PLC-beta3, fluorogenic substrate, fluorescence; in the data active means inhibition above about 11%;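 further: 0% = median of compound wells on plate and 100% = full blocker control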
KLK7 act conf: proKLK7 activation, confirmation. shares compounds with KLK7 zymogen act. purified proKLK7, EDANS-DABCYL substrate fluorescence; scaled: vehicle 0, mature enzyme 100. activation, % at 7 µM. 68% of 3,200 active. AID 686949;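 active means activation, as change over the incubation, above the mean of all tested compounds plus 3 SD, cut at about 13% in these data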
EDANS interfere: fluorescence interference counter-screen for KLK7 activators; shares compounds with KLK7 zymogen act; 80% of 3,200 active; AID 686952; activation, % at 7 µM; EDANS-DABCYL substrate fluorescence interference, no enzyme, 4 h; solvent 0%, active enzyme control 100%;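 active means activation above the all-compound mean plus 3 SD, ignoring values outside control-based bounds, cut at about 4.8% in these data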;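 further: value is the 4 h activation minus the activation read at time zero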
* hit, by the source's call. This is a sample that favours compounds with a hit; in the whole collection about 2.9% have one here.

Cc1ccc(C(C)C)c(OCC(=O)NN=C2CCCC(=O)C2)c1 was read as KLK7 zymogen act -2, ADAM10 inh -129, PLC-gamma1 inh -202, ADAM17 inh -40 and PLCb3 inh -270.
`CCN(CC)C(=O)[C@H]1C[C@H](CC(=O)NCCN2CCOCC2)C(=O)N2CCc3c([nH]c4cc(-c5ccco5)ccc34)[C@]12C` gave KLK7 zymogen act 120*, ADAM10 inh inactive, PLC-gamma1 inh inactive, ADAM17 inh -190, PLCb3 inh inactive, KLK7 act conf 148* and EDANS interfere 194*.
For Nc1c(-c2ccccc2)nc(Cl)nc1-c1ccccc1 the results were KLK7 zymogen act 42*, ADAM10 inh inactive, PLC-gamma1 inh inactive, ADAM17 inh inactive, PLCb3 inh inactive, KLK7 act conf 78* and EDANS interfere 78*.
`CN(C(=O)C1CCOC1)c1nnc(-c2cnccn2)s1` (stereo not drawn) gave KLK7 zymogen act 29*, ADAM10 inh -9, PLC-gamma1 inh -3, ADAM17 inh -8, PLCb3 inh -11, KLK7 act conf 26* and EDANS interfere 26*.
COc1cc(CNCCc2ccc(S(N)(=O)=O)cc2)ccc1OCc1ccc(Cl)cc1 was read as KLK7 zymogen act -1, ADAM10 inh 2, PLC-gamma1 inh 5, ADAM17 inh -2 and PLCb3 inh 4.
Screening O=C(NC1CCCC1)c1cc2c(=O)n3ccccc3nc2s1 returned KLK7 zymogen act 61*, ADAM10 inh inactive, PLC-gamma1 inh inactive, ADAM17 inh inactive, PLCb3 inh inactive, KLK7 act conf 75* and EDANS interfere 66*.
Screening CCc1cc[n+](-c2nc3ccccc3nc2[N-]S(=O)(=O)c2ccc(Br)s2)cc1 returned KLK7 zymogen act -1, ADAM10 inh -9, PLC-gamma1 inh -59, ADAM17 inh -7 and PLCb3 inh -58.
For CC1(C)CC(=O)C=C(C#CC2CC2)C1 the results were KLK7 zymogen act 0, ADAM10 inh -11, PLC-gamma1 inh -3, ADAM17 inh -2 and PLCb3 inh 0.
Cc1cccn2c(=O)c3cc(C(=O)NC(C)C)c(=N)n(Cc4ccncc4)c3nc12 was read as KLK7 zymogen act 116*, ADAM10 inh inactive, PLC-gamma1 inh inactive, ADAM17 inh inactive, PLCb3 inh inactive, KLK7 act conf 32* and EDANS interfere 37*.
For CCN1C(=O)c2cccc3c(S(=O)(=O)NCc4ccccn4)ccc1c23 the results were KLK7 zymogen act 53*, ADAM10 inh inactive, PLC-gamma1 inh inactive, ADAM17 inh -223, PLCb3 inh inactive, KLK7 act conf 62* and EDANS interfere 56*.
`COCCCNc1nc2c(c(=O)n(Cc3ccc(F)cc3)c(=O)n2C)n1C` gave KLK7 zymogen act 0, ADAM10 inh 5, PLC-gamma1 inh 6, ADAM17 inh 0 and PLCb3 inh -3.
For CC1=CC(c2ccccc2)n2nc(N3C(=O)CCC3=O)nc2N1 (stereo not drawn) the results were KLK7 zymogen act 76*, ADAM10 inh inactive, PLC-gamma1 inh -370, ADAM17 inh -485, PLCb3 inh -451, KLK7 act conf 112* and EDANS interfere 142*.
C=CCN1C(=O)[C@@H](CC(=O)NCc2cccc3ccccc23)[C@]2(C(=O)OC)CCCCC=C12 was read as KLK7 zymogen act 0, ADAM10 inh -7, PLC-gamma1 inh -2, ADAM17 inh -1 and PLCb3 inh -3.
CCC(c1nnnn1Cc1ccc(F)cc1)N(CCCO)Cc1cc2cc3c(cc2[nH]c1=O)OCO3 (stereo not drawn) was read as KLK7 zymogen act 26*, ADAM10 inh inactive, PLC-gamma1 inh inactive, ADAM17 inh -170, PLCb3 inh inactive, KLK7 act conf 0 and EDANS interfere 1.
`CN(C(=O)c1ccccn1)c1nnc(-c2cnccn2)s1` gave KLK7 zymogen act 9, ADAM10 inh -4, PLC-gamma1 inh -17, ADAM17 inh -3 and PLCb3 inh -22.
Screening O=C1[C@H]2[C@@H](c3ccc(F)cc3)N3C(=O)N(c4ccccc4)C(=O)[C@@]3(Cc3ccc(Cl)cc3)[C@H]2C(=O)N1C1CCCCC1 returned KLK7 zymogen act 0, ADAM10 inh 6, PLC-gamma1 inh 1, ADAM17 inh -4 and PLCb3 inh 2.
Screening COc1ccc(N2CCN(CCNS(=O)(=O)c3ccc(F)cc3)CC2)cc1 returned KLK7 zymogen act 0, ADAM10 inh -4, PLC-gamma1 inh -2, ADAM17 inh 0 and PLCb3 inh 0.
`CC[C@H](C)/C=C(C)/C=C/C1=CC2=CC(=O)[C@]3(C)OC(=O)[C@@H](C(C)=O)[C@@H]3C2=CO1` gave KLK7 zymogen act 19*, ADAM10 inh -284, PLC-gamma1 inh -445, ADAM17 inh -91, PLCb3 inh inactive, KLK7 act conf 11 and EDANS interfere 8.1*.
Nc1ccc2nc(-c3cccc(-c4nc5ccc(N)cc5[nH]4)c3)[nH]c2c1 was read as KLK7 zymogen act 0, ADAM10 inh 0, PLC-gamma1 inh -34, ADAM17 inh -5 and PLCb3 inh -64.
Cc1nc2c(OCc3ccc(C(F)(F)F)cc3)cccn2c1N(C)Cc1cccs1 was read as KLK7 zymogen act 0, ADAM10 inh -9, PLC-gamma1 inh -9, ADAM17 inh -1 and PLCb3 inh -13.
For Cc1cc(C)c2c(N)c3cccc(C)c3nc2n1 the results were KLK7 zymogen act 15*, ADAM10 inh inactive, PLC-gamma1 inh -367, ADAM17 inh -264, PLCb3 inh inactive, KLK7 act conf 46* and EDANS interfere 42*.
Screening Cc1ccc(N=Cc2c(O)c3ccccc3n(C)c2=O)cc1 returned KLK7 zymogen act 29*, ADAM10 inh -11, PLC-gamma1 inh -32, ADAM17 inh -5, PLCb3 inh -49, KLK7 act conf -131 and EDANS interfere -103.
`CCOc1cc2c(C#N)c(N3CCOCC3)nc(N)c2c(N)n1` gave KLK7 zymogen act 16*, ADAM10 inh -420, PLC-gamma1 inh inactive, ADAM17 inh -112, PLCb3 inh inactive, KLK7 act conf 69* and EDANS interfere 66*.

Screening data as filed in PubChem BioAssay.
